From PubChem BioAssay (NCATS)
Results filed as inconclusive are left out. A call without a number means that no potency is given here. The source made the active and inactive calls. Unless noted, the call rests on the fitted dose curve; in most records, active means well fitted curve in the direction sought with a large enough effect; inconclusive means small, poorly fitted or top-dose-only effect, or another doubt; inactive means no such curve, though single readings can be large; an effect the other way counts as inactive or inconclusive.

What was measured:
[1] = qHTS to identify inhibitors of the type 1 interferon - major histocompatibility complex class I in skeletal muscle: primary screen against the NCATS Mechanism Interrogation Plate v5.0 (MIPE) Libary (AID 1347411); conditions: iHSKM cells + IFN-b, HiBiT-tagged MHC-I luminescence, 24 h; series mostly up to 45.8 µM; further: nearly all actives have a fitted effect of over 65% in size; further: potency means the concentration at half of the fitted maximal effect
Summary of the method: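 Immortalized human C25cl48 myoblasts with HiBit knocked into endogenous HLA-B*08:01 were stimulated with 4.0 ng/ml IFN-beta and exposed to compounds (11-point 1:3 titration, top 46 uM final) for 24 hrs at 37 C; HiBiT lytic luminescence measured.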

[2] = Cytotoxicity counterscreen for inhibitors of SARS-CoV-2 cell entry (AID 1645845; calls by dose curve; further: nearly all actives have a fitted effect of over 50% in size; further: potency means the concentration at half of the fitted maximal effect); conditions: cell viability (SARS-CoV-2 entry assay cells); series mostly up to 57.1 µM
Summary of the method: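 48 h compound treatment (after 1 h preincubation), HEK293-ACE2 cells, 37 C/5% CO2; ATP luminescence endpoint; normalized to cell wells and media blanks.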

[3] = NCATS anti-infectives library activity on HEK293 viability as a counter-qHTS vs the C. elegans viability qHTS (AID 1745854); conditions: HEK293 viability counter-screen; series mostly up to 41.8 µM; further: potency means the concentration at half of the fitted maximal effect
Summary of the method: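 HEK293 cells, 1500 per well, exposed 24 hr at 37C in 5% CO2 to compounds in a 1:5 titration, up to 41.7 uM final. Viability read as CellTiter-Glo luminescence after 10 min at room temperature.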

[4] = Confirmatory qHTS for VERO E6 Cytotoxicity Assay: Counterscreen for SARS-CoV-2 CPE Assay (AID 1508605; calls by dose curve; further: nearly all actives have a fitted effect of over 60% in size); conditions: cell viability luminescence; series mostly up to 20 µM
[5] = Confirmatory qHTS for activators (rescue) of SARS-CoV-2 Cytopathic Effect (CPE) (AID 1508606; calls by dose curve; further: potency means the concentration at half of the fitted maximal effect; nearly all actives have a fitted effect of over 70% in size); conditions: Vero E6 SARS-CoV-2 CPE rescue, viability luminescence; series mostly up to 20 µM
[6] = OV-KATE Cancer Cell Toxicity qHTS against the NCATS CANVASS Library (AID 1347345); conditions: OV-KATE cells viability, CellTiter-Glo luminescence, 72 h; series mostly up to 38.3 µM
Summary of the method: (§1)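 Viability was assessed by adding CellTiter-Glo reagent to treated cultures and reading luminescence after 15min at room temperature. Treatment lasted 72 h at 37 degrees C/5% CO2, using an 11-point series on 1000 cells/well.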

[7] = HPAF-II Cancer Cell Toxicity qHTS against the NCATS CANVASS Library (AID 1347346); conditions: HPAF-II viability, CellTiter-Glo ATP luminescence, 72 h; series mostly up to 38.3 µM; further: nearly all actives have a fitted effect of over 55% in size
Summary of the method: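 HPAF-II cells were seeded at 1000 cells/well, allowed to settle for 4 h at 37 degrees C, then exposed to compounds in an 11-point series for 72 h. Viability was read by CellTiter-Glo luminescence.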

[8] = UWB1.289 Cancer Cell Toxicity qHTS against the NCATS CANVASS Library (AID 1347347); conditions: UWB1.289 viability, CellTiter-Glo luminescence, 72 h; series mostly up to 38.3 µM; further: nearly all actives have a fitted effect of over 60% in size
Summary of the method: as §1

[9] = Panc-1005 Cancer Cell Toxicity qHTS against the NCATS CANVASS Library (AID 1347349); conditions: Panc-1005 viability, CellTiter-Glo luminescence, 72 h; series mostly up to 38.3 µM; further: nearly all actives have a fitted effect of over 60% in size
Summary of the method: as §1

[10] = SW1088 Cancer Cell Toxicity qHTS against the NCATS CANVASS Library (AID 1347350); conditions: SW1088 viability, CellTiter-Glo luminescence, 72 h; series mostly up to 38.3 µM; further: nearly all actives have a fitted effect of over 75% in size
Summary of the method: as §1

[11] = U-118MG Cancer Cell Toxicity qHTS against the NCATS CANVASS Library (AID 1347351); conditions: U-118MG viability, CellTiter-Glo luminescence, 72 h; series mostly up to 38.3 µM
Summary of the method: as §1

[12] = COV-362 Cancer Cell Toxicity qHTS against the NCATS CANVASS Library (AID 1347352); conditions: COV-362 viability, CellTiter-Glo luminescence, 72 h; series mostly up to 38.3 µM
Summary of the method: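 Cells were seeded at 1000 per well and allowed to settle 4 hours at 37 degrees C before pin transfer of compounds as an 11-point series. Viability was read by CellTiter-Glo luminescence after 72 hours' exposure.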

[13] = HPAF-II 24hr Apoptosis Induction qHTS against the NCATS CANVASS Library (AID 1347356); conditions: HPAF-II caspase-3/7 Caspase-Glo luminescence; series mostly up to 46.1 µM
Summary of the method: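 HPAF-II cells (500/well) in DMEM + 10% FBS were treated with an 11-point compound series for 24 hours at 37 degrees C. Caspase-3/7 activity was then read by Caspase-Glo DEVD luminescence after 15 min.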

[14] = HEK293 18hr Apoptosis Induction qHTS against the NCATS CANVASS Library (AID 1347357); conditions: HEK293 caspase-3/7 Caspase-Glo luminescence; series mostly up to 46.1 µM
Summary of the method: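 Caspase-Glo 3/7 luminescence (15 min, room temperature) measured apoptosis after an 18-hour, 37 degrees C exposure of HEK293 cells (500 cells/well) to compounds in 11 points.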

[15] = HPAF-II 12hr Apoptosis Induction qHTS against the NCATS CANVASS Library (AID 1347358); conditions: HPAF-II caspase-3/7 Caspase-Glo luminescence; series mostly up to 46.1 µM
Summary of the method: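 HPAF-II cells (500/well, DMEM + 10% FBS) were exposed to compounds for 12 hours at 37 degrees C. Caspase-3/7 activity was then read by Caspase-Glo 3/7 luminescence after 15 min at room temperature.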

[16] = HEK293 24hr Apoptosis Induction qHTS against the NCATS CANVASS Library (AID 1347359); conditions: HEK293 caspase-3/7 activation, Caspase-Glo luminescence; series mostly up to 46.1 µM
Summary of the method: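 Caspase-3/7 activation measured as luminescence from the DEVD-based Caspase-Glo reagent, 15 min at room temperature, following 24-hour compound treatment of HEK293 cells.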

[17] = HPAF-II 18hr Apoptosis Induction qHTS against the NCATS CANVASS Library (AID 1347360); conditions: HPAF-II caspase-3/7 luminescence; series mostly up to 46.1 µM
Summary of the method: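 Caspase-3/7 activation was measured with luminescent Caspase-Glo 3/7 reagent (15 min, RT) in HPAF-II cancer cells (500 cells/well). Before detection, cells had been treated for 18 h at 37 C with compounds (11 points).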

[18] = HEK293 12hr Apoptosis Induction qHTS against the NCATS CANVASS Library (AID 1347361); conditions: HEK293 caspase-3/7 Caspase-Glo luminescence; series mostly up to 46.1 µM
Summary of the method: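 HEK293 cells (500/well, DMEM + 10% FBS) were exposed to natural products across an 11-point series for 12 hours at 37 degrees C. Caspase-3/7 activity was then measured with DEVD luciferase luminescence after 15 min at room temperature.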

[19] = test system: NAD(P)H diaphorase (Clostridium kluyveri); experiment: Diaphorse counterscreen qHTS: Assay Interference Panel against the NCATS CANVASS Library (AID 1347362); conditions: Diaphorase enzyme, resazurin to resorufin fluorescence; series mostly up to 57.5 µM
Summary of the method: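 Counterscreen for coupling-enzyme interference: resorufin fluorescence from resazurin/NADH turnover, read after 5 min at room temperature. Compounds were tested over an 11-point series after 15 min dark preincubation with diaphorase in PBS-Tween.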

[20] = Primary qHTS to identify inhibitors of SARS-CoV-2 cell entry (AID 1645846; calls by dose curve; further: nearly all actives have a fitted effect of over 45% in size); conditions: SARS-CoV-2 pseudovirus cell entry assay, luminescence; activity change, negative = inhibition: at 57.1 µM (top of the series) unless noted; series mostly up to 57.1 µM
Summary of the method: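 Entry measured by luciferase signal 48 h after adding SARS-CoV-2-S pseudotyped MLV particles to HEK293-ACE2 cells preincubated 1 h with compounds. Normalisation: bald particles and spike particles.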

COc1cc(C(=O)N2CC[C@@H](O)[C@@H](N)C2)cc2nc(-c3cc4ccccc4n3CC3CC3)n(C)c12
Potency [1]: inactive
Potency [2]: inactive

CN1CCC2=C(C1)c1ccccc1Cc1ccccc12
Potency [2]: inactive

CN1Cc2c(ccc3c2OCO3)[C@@H]2[C@H]1c1cc3c(cc1C[C@@H]2O)OCO3
Potency [3]: inactive

CN1CCCCC1Cn1cc(C(=O)c2cc([N+](=O)[O-])ccc2I)c2ccccc21 (stereo not drawn)
Potency [4]: inactive
Potency [5]: 10 µM (active)

CN1C(=O)[C@]23CC4C(C)(C)[C@@]5(C[C@@]41CN2CC[C@@]3(C)O)C(=O)Nc1c5ccc2c1OC=CC(C)(C)O2 (stereo partly drawn)
Potency [6]: inactive
Potency [7]: inactive
Potency [8]: inactive
Potency [9]: inactive
Potency [10]: inactive
Potency [11]: inactive
Potency [12]: inactive
outcome [13]: inactive
Potency [14]: inactive
outcome [15]: inactive
Potency [16]: inactive
outcome [17]: inactive
Potency [18]: inactive
outcome [19]: inactive

COc1ccc2c(c1)c(CCN(C)C)cn2S(=O)(=O)c1ccccc1
Potency [4]: inactive

C/C=C1/CN2CC[C@]34C(=Nc5ccccc53)[C@@H]2C[C@@H]1[C@H]4C(=O)OC
Potency [6]: inactive
Potency [7]: inactive
Potency [8]: inactive
Potency [9]: inactive
Potency [10]: inactive
Potency [11]: inactive
Potency [12]: inactive
outcome [13]: inactive
Potency [14]: inactive
outcome [15]: inactive
Potency [16]: inactive
outcome [17]: inactive
Potency [18]: inactive
outcome [19]: inactive

CN1CN(c2ccccc2)C2(CCN(CCCC(=O)c3ccc(F)cc3)CC2)C1=O
Potency [4]: inactive
Potency [5]: 7.08 µM (active)

C/C=C(\C)C(=O)O[C@H]1CC2C(=C1C)[C@H]1OC(=O)[C@](C)(O)[C@]1(O)[C@H](OC(=O)CCC)C[C@@]2(C)OC(C)=O (stereo partly drawn)
Potency [5]: 2.2 µM (active)

NC(=O)[C@@H](CC1CC1)[C@@H](CCC(F)(F)F)C(=O)N[C@H]1N=C(c2ccccc2)c2cccc(F)c2NC1=O
Potency [1]: inactive
Potency [2]: inactive
activity change, negative = inhibition [20]: -2.84%

COc1ccc(CCNCc2ccc(OC)c3ccccc23)cc1
Potency [4]: inactive
Potency [5]: 11.2 µM (active)

C[C@H](Nc1ncnc2nc[nH]c12)c1nc2ccc(F)cc2c(=O)n1-c1ccccc1
activity change, negative = inhibition [20]: -57.8%

CC(C)C(=O)O[C@H]1[C@@H]2[C@H](C)C(=O)O[C@@H]2C[C@@H](C)[C@@H]2C=CC(=O)[C@]21C
Potency [5]: 7.94 µM (active)

Cc1ncc(OC[C@@]2(c3cccc(F)c3)C[C@H]2C(=O)Nc2ccc(F)cn2)c(C)n1
Potency [1]: inactive
Potency [20]: inactive

C/C(=C\c1csc(C)n1)[C@@H]1C[C@@H]2O[C@@H]2CCC[C@H](C)[C@H](O)[C@@H](C)C(=O)C(C)(C)[C@@H](O)CC(=O)O1
Potency [1]: inactive
Potency [2]: inactive
activity change, negative = inhibition [20]: -70%

CC[C@H]1/C=C\C=C/C[C@@H](C)[C@H](O)[C@@](C)(O)C(=O)[C@@H](C)[C@H](O)[C@@H](C)C(=O)[C@@H](C)[C@H](O)[C@@H](C)/C=C\C(=O)O[C@@H]2[C@H](C)[C@H](CC1)O[C@]1(CC[C@H](C)[C@H](C[C@@H](C)O)O1)[C@H]2C
Potency [1]: 20.8 µM (active)
Potency [2]: 20 µM (active)
Potency [3]: 15.8 µM (active)
